Inconclusive results are not listed. A call without a number means that no potency is given here. A number with no mark means an inactive call. Activity calls are given as the source filed them. Unless noted, the call rests on the fitted dose curve.
Key:
[1] = qHTS for Inhibitors of the Functional Ribonucleoprotein Complex (vRNP) of Lassa (LASV) Arenavirus: LASV Primary Screen - GLuc reporter signal (AID 1347082; calls by dose curve; tested in HEK293 reporter line; further: nearly all actives have a fitted effect of over 60% in size; on activity change, negative = inhibition: series mostly up to about 57 µM)
[2] = qHTS for Inhibitors of the Functional Ribonucleoprotein Complex (vRNP) of Lassa (LASV) Arenavirus: Viability assay - alamar blue signal for LASV Primary Screen (AID 1347083; calls by dose curve; tested in HEK293 reporter line; further: nearly all actives have a fitted effect of over 80% in size; on activity change, negative = reduced viability: series mostly up to about 57 µM)
[3] = qHTS for Inhibitors of the Functional Ribonucleoprotein Complex (vRNP) of Lymphocytic Choriomeningitis Arenaviruses (LCMV): Viability assay - alamar blue signal for LCMV Primary Screen (AID 1347085; calls by dose curve; tested in HEK293 reporter line; further: nearly all actives have a fitted effect of over 80% in size; on activity change, negative = lower viability: series mostly up to about 57 µM)
[4] = biological target: Nucleoprotein (Lymphocytic choriomeningitis virus (strain Armstrong)) (UniProt P09992); test: qHTS for Inhibitors of the Functional Ribonucleoprotein Complex (vRNP) of Lymphocytic Choriomeningitis Arenaviruses (LCMV): LCMV Primary Screen - GLuc reporter signal (AID 1347086); further: nearly all actives have a fitted effect of over 70% in size; on activity change, negative = inhibition: series mostly up to about 57 µM
Nucleoprotein (Lymphocytic choriomeningitis virus (strain Armstrong)), sequence (P09992 whole entry, looked up): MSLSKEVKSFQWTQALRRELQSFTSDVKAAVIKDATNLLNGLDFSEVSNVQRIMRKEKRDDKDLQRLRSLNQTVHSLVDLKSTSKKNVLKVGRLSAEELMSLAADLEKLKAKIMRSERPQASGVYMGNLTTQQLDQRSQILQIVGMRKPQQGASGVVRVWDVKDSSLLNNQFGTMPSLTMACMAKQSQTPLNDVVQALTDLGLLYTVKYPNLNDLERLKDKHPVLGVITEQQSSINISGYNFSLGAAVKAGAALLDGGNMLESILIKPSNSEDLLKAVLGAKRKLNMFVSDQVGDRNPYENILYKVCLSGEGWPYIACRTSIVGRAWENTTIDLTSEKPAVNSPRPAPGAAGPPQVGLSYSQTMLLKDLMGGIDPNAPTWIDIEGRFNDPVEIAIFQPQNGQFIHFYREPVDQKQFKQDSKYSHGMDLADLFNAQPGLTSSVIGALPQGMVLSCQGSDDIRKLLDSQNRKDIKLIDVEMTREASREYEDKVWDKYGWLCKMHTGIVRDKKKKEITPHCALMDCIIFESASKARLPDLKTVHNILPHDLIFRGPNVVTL
Potency means the concentration at half of the fitted maximal effect.

SMILES	Potency [1]	Potency [2]	Potency [3]	Potency [4]	activity change, negative = inhibition [1]	activity change, negative = reduced viability [2]	activity change, negative = lower viability [3]	activity change, negative = inhibition [4]
C#CCCC[C@@H]1OC(=O)CNC(=O)C([C@@H](C)CC)NC(=O)[C@@H]2CCCN2C(=O)C([C@@H](C)CC)OC(=O)[C@H](Cc2ccccc2)N(C)C(=O)[C@H](C(C)C)NC(=O)C1(C)C (stereo not given in full)	inactive	inactive	inactive	inactive				
COC(=O)c1nccc2c1[nH]c1ccccc12	inactive	inactive	inactive	inactive				
COc1ccc(/C=C/C(=O)O)cc1	inactive	inactive	inactive	inactive				
CC(=O)OCC(=O)[C@@]1(O)CC[C@H]2[C@@H]3CCC4=CC(=O)CC[C@]4(C)[C@@H]3C(=O)C[C@@]21C	inactive	inactive	inactive	inactive				
C[C@H](Cn1cnc2c(N)ncnc21)OCP(=O)(O)O	inactive	inactive	inactive	inactive				
CC1(C)C[C@H](O)[C@]2(CO)[C@H](O)C[C@]3(C)C(=CCC4[C@@]5(C)CC[C@H](O)C(C)(C)C5CC[C@]43C)[C@@H]2C1 (stereo not given in full)	inactive	inactive	inactive	inactive				
CCCC1CCOC(C)S1 (stereo not given)	inactive	inactive	inactive	inactive				
COc1cc(CCc2ccccc2)c(C(=O)O)c(O)c1CC=C(C)C	inactive	inactive	inactive	inactive				
CC1=CCC(C(C)C)C=C1 (stereo not given)	inactive	inactive	inactive	inactive				
CC1(C)CCC[C@@]2(C)CC=C(C(=O)O)[C@@H]3C[C@]312	inactive	inactive	inactive	inactive				
CN(CC=CC#CC(C)(C)C)Cc1cccc2ccccc12	inactive	inactive	inactive	inactive				
CC1=CCC(=C(C)C)CC1	inactive	inactive	inactive	inactive				
CC1OC(Oc2ccc3ccc(=O)oc3c2-c2c(O)ccc3cc(Oc4ccc5ccc(=O)oc5c4)c(=O)oc23)C(O)C(O)C1O (stereo not given)	inactive	inactive	inactive	inactive				
O=C(OCCc1ccccc1)c1ccccc1	inactive	inactive	inactive	inactive				
COc1cc(/C=C/c2ccc(O)cc2)cc(OC)c1	inactive	inactive	inactive	inactive				
C=C(CC[C@]12OC(C(=O)O)C(O)(C(=O)O)C(C(=O)O)(O1)C(OC(=O)/C=C/[C@@H](C)C[C@@H](C)CC)C2O)[C@@H](OC(C)=O)[C@H](C)Cc1ccccc1 (stereo not given in full)	inactive	inactive	inactive	inactive				
CCOC(=O)c1c(C)nc(C)c(C(=O)OCC)c1-c1ccccc1	inactive	inactive	inactive	inactive				
CC1(C)C2CC[C@]3(C)C(CC=C4[C@@H]5C[C@@](C)(CO)[C@@H](O)C[C@]56C[C@@H](OC6=O)[C@]43C)[C@@]2(C)CC[C@@H]1O (stereo not given in full)	inactive	inactive	inactive	inactive				
OC[C@H]1O[C@@H](Oc2ccc(O)cc2)[C@H](O)[C@@H](O)[C@H]1O	inactive	inactive	inactive	inactive				
CCCCCCC(CO)CCCC (stereo not given)	inactive	inactive	inactive	inactive				

SMILES	Potency [1]	Potency [2]	Potency [3]	Potency [4]	activity change, negative = inhibition [1]	activity change, negative = reduced viability [2]	activity change, negative = lower viability [3]	activity change, negative = inhibition [4]
O=C(O)c1cccc(C(=O)O)n1	inactive	inactive	inactive	inactive				
C=CC(C)(CCC=C(C)C)OC(=O)c1ccccc1 (stereo not given)	inactive	inactive	inactive	inactive				
COc1cc(C)cc(O)c1	inactive	inactive	inactive	inactive				
N#CC(c1ccc(O)cc1)N1CCCCC1 (stereo not given)	inactive	inactive	inactive	inactive				
CC1CC(C)C(=O)C1=O (stereo not given)	inactive	inactive	inactive	inactive				
COc1cc(OC)c2ccc(=O)oc2c1	inactive	inactive	inactive	inactive				
CC(=O)O[C@H](COc1c2ccoc2cc2oc(=O)ccc12)C(C)(C)O	inactive	inactive	inactive	inactive				
O=C(O)c1ccco1	inactive	inactive	inactive	inactive				
OC[C@H]1O[C@@H]2O[C@H]3[C@H](O)[C@@H](O)[C@@H](O[C@H]4[C@H](O)[C@@H](O)[C@@H](O[C@H]5[C@H](O)[C@@H](O)[C@@H](O[C@H]6[C@H](O)[C@@H](O)[C@@H](O[C@H]7[C@H](O)[C@@H](O)[C@@H](O[C@H]8[C@H](O)[C@@H](O)[C@@H](O[C@H]9[C@H](O)[C@@H](O)[C@@H](O[C@H]1[C@H](O)[C@H]2O)O[C@@H]9CO)O[C@@H]8CO)O[C@@H]7CO)O[C@@H]6CO)O[C@@H]5CO)O[C@@H]4CO)O[C@@H]3CO	inactive	inactive	inactive	inactive				
C/C(=C\CNc1ncnc2c1ncn2[C@@H]1O[C@H](CO)[C@@H](O)[C@H]1O)CO	inactive	inactive	inactive	inactive				
CCC[C@H]1C[C@H](C(=O)N[C@@H]([C@@H]2O[C@@H](SC)[C@@H](O)[C@@H](O)[C@@H]2O)[C@H](C)Cl)N(C)C1	inactive	inactive	inactive	inactive				
Cc1cc(Nc2cc(NC(=O)c3c(Cl)cccc3Cl)ccn2)nc(N)n1	6.11 µM (active)	3.06 µM (active)	3.06 µM (active)	3.85 µM (active)				
N#CC(=C(O)c1ccc(Cl)cc1Cl)c1nc2cc(Cl)ccc2c(=O)[nH]1	inactive	inactive	inactive	inactive				
CCCCCCCCC1OC1CCCCCCCC(=O)O (stereo not given)	inactive	inactive	inactive	inactive				
COc1cc2ccc(=O)oc2cc1O	inactive	inactive	inactive	inactive				
CC(CCC(=O)O)C1CCC2C3CC(O)C4CC(O)CC[C@]4(C)C3CCC12C (stereo not given in full)	inactive	inactive	inactive	inactive				
COc1c2c(nc3occc13)C(CC=C(C)C)(OC)C(=O)C=C2 (stereo not given)	inactive	inactive	inactive	inactive				
N[C@@H](CCCCNC(=O)CCCC[C@@H]1SC[C@H]2NC(=O)N[C@H]12)C(=O)O	inactive	inactive	inactive	inactive				
COc1ccc(C(=O)/C=C/c2ccc(O)cc2)c(O)c1C/C=C(\C)CCC=C(C)C	inactive	inactive	inactive	inactive				
CC/C=C\CCOC(=O)C(C)C	inactive	inactive	inactive	inactive				

SMILES	Potency [1]	Potency [2]	Potency [3]	Potency [4]	activity change, negative = inhibition [1]	activity change, negative = reduced viability [2]	activity change, negative = lower viability [3]	activity change, negative = inhibition [4]
C=C(C)[C@@H]1CC[C@@H](C)C[C@@H]1O	inactive	inactive	inactive	inactive				
C[C@@H]1CC(=O)[C@H]2CC(CO)=CCC[C@@H]2[C@@]1(C)CC/C(=C/CO)CO	inactive	inactive	inactive	inactive				
COc1cc2c(cc1OC)OC(C)(C)C=C2	inactive	inactive	inactive	inactive				
C=C1CCC2[C@](C)(CO)C(O)CC[C@]2(C)C1CC=C1C(=O)OCC1O (stereo not given in full)	inactive	inactive	inactive	inactive				
CN1CCc2cc3c(cc2C1)OCO3	inactive	inactive	inactive	inactive				
C/C=C(/C)C(=O)O[C@@H]1[C@H](OC(=O)C=C(C)C)c2c(ccc3ccc(=O)oc23)OC1(C)C	inactive	inactive	inactive	inactive				
COc1cc(C)c(C(=O)Oc2cc(C)c(C(=O)O)c(O)c2C)c(O)c1C(=O)O	inactive	inactive	inactive	inactive				
COc1ccc(C(=O)/C=C/c2ccc(O)cc2)c(O)c1CC=C(C)C	inactive	inactive	inactive	inactive				
N#CC(=Cc1ccc(O)c(O)c1)C(=O)NCc1ccccc1	inactive	inactive	inactive	inactive				
CC1(C)Oc2ccc3ccc(=O)oc3c2C[C@H]1O[C@@H]1O[C@H](CO)[C@@H](O)[C@H](O)[C@H]1O	inactive	inactive	inactive	inactive				
CCCCc1ccc(O)cc1	inactive	inactive	inactive	inactive				
NC1=NCCCC1	inactive	inactive	inactive	inactive				
O=C(CNC(=O)c1ccccc1)c1ccccc1	inactive	inactive	inactive	inactive				
Nc1nc(N)c2[nH]cnc2n1	inactive	inactive	inactive	inactive				
COc1cc2c(c(OC)c1OC)-c1c(cc3c(c1O)OCO3)C[C@@H](C)[C@@H](C)C2	inactive	inactive	inactive	inactive				
CC12CCC(C1)C(C)(C)C2=O (stereo not given)	inactive	inactive	inactive	inactive				
Cc1ccc([N+](=O)[O-])cc1S(=O)(=O)N(C)N=Cc1cnc2ccc(Br)cn12	0.0217 µM (active)	0.0243 µM (active)	0.0611 µM (active)	0.217 µM (active)				
NC(=O)[C@H]1CCCN1C(=O)[C@H](Cc1cnc[nH]1)NC(=O)[C@@H]1CCC(=O)N1					10.2% [at 5.82 µM]	6.52% [at 5.82 µM]	-0.247% [at 5.82 µM]	-2.24% [at 5.82 µM]
CC(C)(O)[C@@H]1CC(=O)[C@]2(C)[C@H](CC[C@@]3(C)[C@H](c4ccoc4)OC(=O)[C@H]4O[C@]432)[C@@]1(C)/C=C\C(=O)O	inactive	inactive	inactive	inactive				
C/C=C\C/C=C/CCCCCCCCOC(C)=O	inactive	inactive	inactive	inactive				
